Records with an inconclusive call do not appear. Active and inactive are the calls of the source. The calls were made as follows: active = hit-call score of the fitted dose curve at least 0.9, where 1 is the maximum; inconclusive = response in the unintended direction; inactive = score below 0.9.
Tests used:
[1] = ArunA_NOG_NucleusCount: ArunA Biomedical's Neurite Outgrowth (NOG) Assay for Nucleus Count (AID 2283756)
In short: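 Viable neuron count, from Hoechst nuclei passing size and intensity gates, imaged at 20x on differentiated H9-derived human neurons. Exposure lasted 48 h from seeding; activity was scored relative to DMSO.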

[2] = ArunA_NOG_NeuriteLength: ArunA Biomedical's Neurite Outgrowth (NOG) Assay for Neurite Length (AID 2283757)
In short: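 Total neurite length per neuron, from traced βIII-tubulin-labelled processes longer than 10 um on viable Hoechst-gated cells, was scored as decrease from DMSO. Cells were hESC (H9)-derived neurons given 48 h chemical exposure immediately after seeding.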

[3] = ArunA_NOG_NeuritesPerNeuron: ArunA Biomedical's Neurite Outgrowth (NOG) Assay for Neurites Per Neuron (AID 2283758)
In short: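 Differentiated human H9-derived neurons exposed to chemicals for 48 h from seeding, then stained with Hoechst and βIII-tubulin/DyLight 488. Automated imaging counted neurites (processes >10 um) per valid neuron; loss of signal versus DMSO scored.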

[4] = ArunA_NOG_BranchPointsPerNeurite: ArunA Biomedical's Neurite Outgrowth (NOG) Assay for Branch Points Per Neurite (AID 2283759)
In short: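 Automated image analysis traced neurites (processes >10 um) from valid cell bodies after Hoechst and βIII-tubulin staining. hNN cells from H9 embryonic stem cells, 48 h exposure. Fitted bidirectionally against DMSO.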

[5] = target: Luciferin 4-monooxygenase (Photinus pyralis) (UniProt P08659); assay: CCTE_Simmons_QuantiLum_inhib_2: CCTE's Firefly Luciferase Inhibition Assay, Simmons Lab (AID 2283767)
Chain of Luciferin 4-monooxygenase (Photinus pyralis) (P08659 whole entry, looked up): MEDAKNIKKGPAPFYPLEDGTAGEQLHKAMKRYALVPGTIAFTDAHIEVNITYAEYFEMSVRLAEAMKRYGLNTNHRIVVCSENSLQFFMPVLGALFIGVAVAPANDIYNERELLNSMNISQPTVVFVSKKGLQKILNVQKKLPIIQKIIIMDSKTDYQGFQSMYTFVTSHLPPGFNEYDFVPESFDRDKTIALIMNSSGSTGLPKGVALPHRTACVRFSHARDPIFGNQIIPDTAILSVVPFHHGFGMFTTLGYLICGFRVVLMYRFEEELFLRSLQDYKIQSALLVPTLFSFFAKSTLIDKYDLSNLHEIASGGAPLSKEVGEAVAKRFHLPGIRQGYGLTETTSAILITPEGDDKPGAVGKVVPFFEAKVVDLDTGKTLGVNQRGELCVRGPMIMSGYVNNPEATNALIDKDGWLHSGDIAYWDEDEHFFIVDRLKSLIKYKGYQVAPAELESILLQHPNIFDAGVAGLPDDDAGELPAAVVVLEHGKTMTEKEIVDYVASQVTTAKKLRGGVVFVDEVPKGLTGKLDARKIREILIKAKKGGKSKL
In short: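 Eight test concentrations, 5 nM up to 87.5 uM final, preincubated 30min at 37C in the dark with purified luciferase (0.5% DMSO final). Detection reagent (150uM D-luciferin, 147uM dATP, 75uM CoA, pH 7.8) injected per well before kinetic luminescence read; three replicates.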

[6] = ACEA_AR_agonist_AUC_viability: ACEA Biosciences xCELLigence Real-Time Cell Analysis on Androgen Receptor Agonism for Viability (AID 2283775);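 as to AC50: viability read 80 hours after compound addition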
In short: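 22Rv1 cells; impedance growth kinetics; 8-pt 1:4 dilutions from 100 uM top final, ≤0.5% DMSO; n = 2; 80 h read; AUC viability, loss-of-signal vs DMSO.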

[7] = ACEA_ER_AUC_viability: ACEA Biosciences xCELLigence Real-Time Cell Analysis on Estrogen Receptor Agonism for Viability (AID 2283782);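 also: hit means loss of impedance signal meaning reduced cell growth or viability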
In short: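 Read-out: real-time electrical impedance (RT-CES) area under curve, loss of signal taken as reduced viability, normalized to DMSO baseline. T-47D cells, charcoal-stripped serum medium, compounds up to 100 uM final, continuous exposure, 80 h.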

[8] = Tanguay_ZF_120hpf_ActivityScore_legacy: (Legacy) Oregon State University Tanguay Lab 120 Hour Post-fertilization zebrafish Assay Score for Activity (AID 2283742);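 as to AC50: dechorionated Tropical 5D wild-type zebrafish embryos held singly per well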
In short: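 Dechorionated 5D embryos, one per well, static exposure 6–120 hpf, 28C, sealed and dark; final DMSO 0.64% (vol/vol). Brightfield binary scoring of mortality plus 18 endpoints; gain-of-signal fit versus DMSO baseline.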

[9] = ACEA_AR_antagonist_AUC_viability: ACEA Biosciences xCELLigence Real-Time Cell Analysis on Androgen Receptor Antagonism for Viability (AID 2283776);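 also: area under impedance growth curve at 80 h after dosing as viability; hits lower the growth signal relative to DMSO meaning cytotoxicity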
In short: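 22Rv1 human prostate cancer cells were seeded on electrode plates, monitored overnight, then exposed to eight 1:4 dilutions from 100 uM final. Impedance-based growth kinetics at 80 h gave an AUC viability endpoint normalized to DMSO.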

[10] = test system: Thyroperoxidase (TPO), gene 445522; assay: CCTE_Simmons_GUA_TPO: CCTE's Guaiacol Assay for Thyroperoxidase (TPO) Inhibition, Simmons Lab (AID 2283750)
In short: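 Porcine thyroid microsomes (25 ug) in 200mM potassium phosphate, preincubated 30 s at 37C with compound (8 concentrations, 5 nM–87.5 uM) and 35mM guaiacol; 1mM H2O2 starts reaction. Absorbance change at 450nm over first 80 s; loss of signal versus DMSO, three replicates.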

[11] = STM_H9_NormalizedViability: Cytotoxicity Assessment at 120 hours in the Stemina devTOX quickPredict H9 human embryonic stem cell (hESC)-based Assay (AID 2283784)
In short: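 Viability endpoint: background-corrected CellTiter-Fluor RFU expressed relative to the 0.1% DMSO mean on each plate. Undifferentiated H9 cells were treated with daily re-dosing and media change, and loss of signal was fitted.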

AR (gene 367) [12] = target: AR (gene 367) (UniProt P10275); assay: ACEA_AR_antagonist_80hr: ACEA Biosciences xCELLigence Real-Time Cell Analysis on Androgen Receptor Antagonism for Proliferation (AID 2283787);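 also: hits lower the impedance growth signal relative to DMSO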
Chain of AR (gene 367) (P10275 whole entry, looked up): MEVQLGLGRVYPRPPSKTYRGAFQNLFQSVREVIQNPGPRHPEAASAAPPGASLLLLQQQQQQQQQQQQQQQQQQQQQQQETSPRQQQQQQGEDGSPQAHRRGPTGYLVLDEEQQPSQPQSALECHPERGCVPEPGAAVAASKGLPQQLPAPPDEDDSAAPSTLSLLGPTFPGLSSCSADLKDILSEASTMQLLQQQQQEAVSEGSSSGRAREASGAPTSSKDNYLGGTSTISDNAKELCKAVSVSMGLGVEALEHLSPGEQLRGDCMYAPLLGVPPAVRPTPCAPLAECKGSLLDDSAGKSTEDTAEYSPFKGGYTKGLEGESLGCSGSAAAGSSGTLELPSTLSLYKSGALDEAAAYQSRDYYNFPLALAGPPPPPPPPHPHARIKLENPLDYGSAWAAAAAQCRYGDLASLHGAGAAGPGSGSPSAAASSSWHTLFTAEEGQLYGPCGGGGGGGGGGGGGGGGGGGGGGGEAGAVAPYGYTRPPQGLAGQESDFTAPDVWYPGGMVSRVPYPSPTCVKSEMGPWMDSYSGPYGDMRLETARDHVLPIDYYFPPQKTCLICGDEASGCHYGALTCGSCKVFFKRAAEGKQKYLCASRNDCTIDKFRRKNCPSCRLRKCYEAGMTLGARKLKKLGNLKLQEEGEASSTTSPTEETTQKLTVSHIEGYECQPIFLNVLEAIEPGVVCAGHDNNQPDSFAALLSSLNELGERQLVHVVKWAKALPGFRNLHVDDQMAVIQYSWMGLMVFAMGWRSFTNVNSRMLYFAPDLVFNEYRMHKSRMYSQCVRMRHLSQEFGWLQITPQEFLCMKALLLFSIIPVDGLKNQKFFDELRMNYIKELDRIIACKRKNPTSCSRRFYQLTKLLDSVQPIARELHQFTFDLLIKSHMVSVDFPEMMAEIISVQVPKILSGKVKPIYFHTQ
In short: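 Measures real-time proliferation of 22Rv1 prostate cancer cells by electrode impedance at 80 hours after dosing. Test articles ran at eight concentrations (1:4 steps, top 100 uM final) in biological duplicate.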

AR (gene 367) [13] = target: AR (gene 367) (UniProt P10275); assay: ACEA_AR_agonist_80hr: ACEA Biosciences xCELLigence Real-Time Cell Analysis on Androgen Receptor Agonism for Proliferation (AID 2283783);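 also: hits increase impedance growth signal above DMSO baseline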
In short: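 Impedance (RT-CES) growth signal at 80 h post-dose; 22Rv1 cells, 8-pt 1:4 series, top 100 uM final, DMSO ≤0.5%; duplicate plates; gain-of-signal fit relative to DMSO baseline.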

[14] = test system: turtle Estrogen Receptor (ERa), gene 101933533; assay: ATG_trERa_XSP2: Attagene TRANS-FACTORIAL Multi-Species (XSP2) HepG2 Assay for turtle Estrogen Receptor (ERa) (AID 2283812);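 also: actives raise reporter signal above DMSO so AC50 reflects agonist activity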
In short: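 Readout is reporter mRNA quantified by RT-PCR with capillary electrophoresis after 24 h compound exposure, increase relative to DMSO. Uses transiently transfected human HepG2 liver cells carrying a chimeric turtle ERa-Gal4 receptor driving GAL4-UAS reporters.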

[15] = target: Estrogen receptor beta (Homo sapiens) (UniProt Q92731); assay: ATG_hERb_XSP2: Attagene TRANS-FACTORIAL Multi-Species (XSP2) HepG2 Assay for human Estrogen Receptor (ERb) (AID 2283813);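 also: actives raise reporter mRNA above DMSO so AC50 reflects agonist induction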
Chain of Estrogen receptor beta (Homo sapiens) (Q92731 whole entry, looked up, the tested form may be a part): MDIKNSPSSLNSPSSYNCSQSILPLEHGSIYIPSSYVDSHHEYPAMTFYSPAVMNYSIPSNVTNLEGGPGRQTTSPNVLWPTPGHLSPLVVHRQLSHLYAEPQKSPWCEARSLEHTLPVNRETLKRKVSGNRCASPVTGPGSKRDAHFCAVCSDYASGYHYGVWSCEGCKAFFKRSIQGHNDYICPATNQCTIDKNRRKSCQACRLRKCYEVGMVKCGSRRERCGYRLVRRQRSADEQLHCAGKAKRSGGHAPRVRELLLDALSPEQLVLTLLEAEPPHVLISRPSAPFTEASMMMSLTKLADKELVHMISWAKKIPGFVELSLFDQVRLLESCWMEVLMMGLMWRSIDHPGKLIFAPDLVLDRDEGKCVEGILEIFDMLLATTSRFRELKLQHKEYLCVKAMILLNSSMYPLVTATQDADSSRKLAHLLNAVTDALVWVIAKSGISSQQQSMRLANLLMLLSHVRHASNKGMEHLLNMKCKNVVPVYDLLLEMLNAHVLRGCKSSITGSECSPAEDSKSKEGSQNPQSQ
In short: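 Transient TRANS reporter system in HepG2: after 24 h of chemical, RNA is reverse-transcribed, reporter cDNA amplified, FAM-labelled and sized by capillary electrophoresis. Induction of the human ERb-Gal4 reporter is measured relative to DMSO.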

[16] = test system: turtle Androgen Receptor (AR), gene 101947425; assay: ATG_trAR_XSP2: Attagene TRANS-FACTORIAL Multi-Species (XSP2) HepG2 Assay for turtle Androgen Receptor (AR) (AID 2283815)
In short: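 Reporter transcripts were quantified via RT-PCR and capillary electrophoresis and fitted upward against DMSO. Transiently transfected human HepG2 cells carrying NR-Gal4 chimeras were exposed 24 h, with 3 nM 6-alpha-fluorotestosterone plus 1.5 nM norgestrel added.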

[17] = target: zebrafish Estrogen Receptor (ER1), esr1 (gene 259252) (UniProt P57717); assay: ATG_zfER1_XSP2: Attagene TRANS-FACTORIAL Multi-Species (XSP2) HepG2 Assay for zebrafish Estrogen Receptor (ER1) (AID 2283816)
Chain of zebrafish Estrogen Receptor (ER1), esr1 (gene 259252) (P57717 whole entry, looked up, the tested form may be a part): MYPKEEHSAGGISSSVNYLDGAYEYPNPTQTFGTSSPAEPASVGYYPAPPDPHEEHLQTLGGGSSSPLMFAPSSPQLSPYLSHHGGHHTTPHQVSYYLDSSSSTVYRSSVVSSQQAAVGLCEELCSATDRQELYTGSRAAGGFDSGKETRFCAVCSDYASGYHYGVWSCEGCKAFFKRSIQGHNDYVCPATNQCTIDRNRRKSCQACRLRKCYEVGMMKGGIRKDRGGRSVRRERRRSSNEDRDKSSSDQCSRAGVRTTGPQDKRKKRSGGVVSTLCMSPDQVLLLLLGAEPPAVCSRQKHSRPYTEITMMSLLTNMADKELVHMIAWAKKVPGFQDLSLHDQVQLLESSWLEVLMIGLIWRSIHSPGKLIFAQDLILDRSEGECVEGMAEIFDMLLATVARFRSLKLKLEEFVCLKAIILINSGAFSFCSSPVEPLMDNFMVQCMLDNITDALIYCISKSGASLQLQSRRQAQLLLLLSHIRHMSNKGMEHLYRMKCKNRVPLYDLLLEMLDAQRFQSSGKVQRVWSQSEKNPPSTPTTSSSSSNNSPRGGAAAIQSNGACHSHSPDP
In short: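 After 24 h compound exposure, RNA from transfected HepG2 cells was reverse-transcribed and reporter transcripts resolved by capillary electrophoresis. The TRANS format reads exogenous zebrafish ER1-Gal4 chimera activity on GAL4-UAS elements; gain of signal against DMSO.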

[18] = target: chicken Estrogen Receptor (ERa), ESR1 (gene 396099) (UniProt P06212); assay: ATG_chERa_XSP2: Attagene TRANS-FACTORIAL Multi-Species (XSP2) HepG2 Assay for chicken Estrogen Receptor (ERa) (AID 2283817);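 also: actives raise reporter signal above DMSO so AC50 reflects ER activation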
Chain of chicken Estrogen Receptor (ERa), ESR1 (gene 396099) (P06212 whole entry, looked up, the tested form may be a part): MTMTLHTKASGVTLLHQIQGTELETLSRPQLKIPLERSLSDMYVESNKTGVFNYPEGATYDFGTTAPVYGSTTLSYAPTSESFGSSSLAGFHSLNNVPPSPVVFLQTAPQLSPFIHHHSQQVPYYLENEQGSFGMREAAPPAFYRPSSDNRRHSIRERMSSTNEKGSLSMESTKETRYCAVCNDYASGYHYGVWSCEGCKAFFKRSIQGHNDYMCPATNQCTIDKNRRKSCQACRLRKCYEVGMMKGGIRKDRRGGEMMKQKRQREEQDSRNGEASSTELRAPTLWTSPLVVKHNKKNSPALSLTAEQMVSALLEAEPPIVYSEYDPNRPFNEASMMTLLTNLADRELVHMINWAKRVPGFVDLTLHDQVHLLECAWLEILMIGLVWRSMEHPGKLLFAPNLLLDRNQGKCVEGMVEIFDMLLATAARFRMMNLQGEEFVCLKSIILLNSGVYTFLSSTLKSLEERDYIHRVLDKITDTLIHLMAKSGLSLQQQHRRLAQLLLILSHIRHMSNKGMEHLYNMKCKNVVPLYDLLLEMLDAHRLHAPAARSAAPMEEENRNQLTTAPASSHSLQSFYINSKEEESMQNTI
In short: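 Readout: fluorescent reporter-transcript fragments resolved by capillary electrophoresis after RT-PCR and HpaI cut. Chicken ERa-Gal4 fusion in transiently transfected HepG2, dosed for 24 h; activity taken as increase over DMSO baseline.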

In the case of Nc1ncn[nH]1, the outcome [1] is reported as “inactive”, the outcome [2] is reported as “inactive” and the outcome [3] is reported as “inactive”. The outcome [4] was “inactive”, the outcome [5] was “inactive” and the outcome [6] was “inactive”. For the same compound, the outcome [7] was “inactive”.

With Cc1cc(C)cc(C)c1 the outcome [8] was “inactive”.

In the case of O=C(CBr)c1ccc(O)cc1, the outcome [5] is reported as “inactive”, the outcome [9] is reported as “inactive” and the outcome [7] is reported as “inactive”.

With N#CS the outcome [5] was “inactive”, the outcome [6] was “inactive” and the outcome [7] was “inactive”.

For CN(C)C(=S)S, the AC50 [8] was 0.00103 µM (active), the AC50 [10] was 250 µM (active) and the outcome [5] was “inactive”. The outcome [6] was “inactive”, the outcome [9] was “inactive” and the AC50 [11] was 29.2 µM (active).

For O=c1nc(O)n(Cl)c(=O)n1Cl, the outcome [6] was “inactive”, the outcome [9] was “inactive” and the outcome [7] was “inactive”.

With Cc1cc(Cl)ccc1O the outcome [9] was “inactive” and the outcome [7] was “inactive”.

In the case of O=C(O)COc1ccc(Cl)cc1, the outcome [6] is reported as “inactive” and the outcome [7] is reported as “inactive”.

In the case of O=C(NC(=O)c1c(F)cccc1F)Nc1cc(Cl)c(OC(F)(F)C(F)C(F)(F)F)cc1Cl (centres undefined), the AC50 [6] is reported as 5.54 µM (active), the AC50 [9] is reported as 5.68 µM (active) and the AC50 [7] is reported as 50 µM (active). For the same compound, the AC50 (AR (gene 367) [12]) was 6.32 µM (active).

With C=CC(Cl)CCl (centres undefined) the outcome [6] was “inactive”, the AC50 [9] was 4.53 µM (active) and the outcome (AR (gene 367) [13]) was “inactive”. The outcome (AR (gene 367) [12]) was “inactive”.

For N#CCCC(Br)(C#N)CBr (centres undefined), the outcome [9] was “inactive”, the AC50 [7] was 10.9 µM (active) and the AC50 [11] was 95.3 µM (active).

For CCCCC(CC)COC(=O)Cl (centres undefined), the outcome [7] was “inactive”.

In the case of CC(C)=CC1C(C(=O)OCc2cccc(Oc3ccccc3)c2)C1(C)C (centres undefined), the outcome [9] is reported as “inactive” and the outcome [7] is reported as “inactive”.

In the case of CCN(CCO)CCO, the outcome [6] is reported as “inactive”, the outcome [9] is reported as “inactive” and the outcome [7] is reported as “inactive”.

For O=[N+]([O-])c1ccccc1O, the outcome [6] was “inactive” and the outcome [7] was “inactive”.

For O=CCCl, the outcome [9] was “inactive” and the AC50 [7] was 10.3 µM (active).

For COCCl, the outcome [6] was “inactive”, the outcome [9] was “inactive” and the outcome [7] was “inactive”. The outcome (AR (gene 367) [12]) was “inactive”, the outcome [14] was “inactive” and the outcome [15] was “inactive”. For the same compound, the outcome [16] was “inactive”, the outcome [17] was “inactive” and the outcome [18] was “inactive”.

In the case of CCOP(=S)(OCC)SCS(=O)(=O)C(C)(C)C, the outcome [5] is reported as “inactive” and the outcome [7] is reported as “inactive”.

Reference: PubChem BioAssay (EPA / NIEHS)
